# An excerpt weighted towards active compounds, which were near 1.2% of everything screened.
# TrxR1 substrate = rat thioredoxin reductase 1 substrate activity | Potency, µM (titrated, usually from 114 µM), without a hit: at the highest dose activity change, negative = substrate turnover | purified TrxR1 substrate turnover, NADPH consumption readout | 0.01% of 390,000 active; also: potency is read from the fitted curve at half-maximal effect; nearly all actives have a fitted effect of over 50% in size
#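 Rat TrxR1, dispensed at 90 nM, was prereduced with 400 uM NADPH (final) for 5 min at ~22 deg C, then incubated with compound 15 min before 400 uM selenite. A first-read NADPH fluorescence drop versus no-compound background flagged substrates.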
# GALK inh = galactokinase (human) inhibition | P51570 | Purified GALK, Kinase-Glo residual ATP luminescence | Potency, µM (highest dose often 57.5 µM), for the others: top-dose activity change, negative = inhibition, usual class: inhibitors | 0.007% of 270,000 active | AID 1868; also: potency is read from the fitted curve at half-maximal effect
# Target sequence (P51570 whole entry, looked up): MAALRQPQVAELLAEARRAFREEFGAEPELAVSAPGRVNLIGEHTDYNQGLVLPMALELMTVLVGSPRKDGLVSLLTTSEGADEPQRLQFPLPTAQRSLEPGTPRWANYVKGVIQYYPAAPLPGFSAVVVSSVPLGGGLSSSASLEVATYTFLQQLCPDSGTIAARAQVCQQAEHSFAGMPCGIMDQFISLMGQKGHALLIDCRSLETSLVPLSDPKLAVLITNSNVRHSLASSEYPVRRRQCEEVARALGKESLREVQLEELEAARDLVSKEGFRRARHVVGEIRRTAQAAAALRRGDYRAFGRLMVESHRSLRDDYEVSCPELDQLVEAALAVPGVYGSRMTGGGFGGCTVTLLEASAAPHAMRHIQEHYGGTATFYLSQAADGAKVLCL
#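 Quantitative HTS: GALK 5 nM, ATP 35 uM, galactose 100 uM, 1 h room temperature, then luciferase-based ATP detection.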
# PI4K2A block = inhibitors of human PI4K2A. Q9BTU6. 0.13% of 420,000 active. purified PI4K2A, ADP-Glo luminescence, 1 h; stronger effect = lower value. AID 1346378. activity change, negative = inhibition, % at 76.9 µM; in the data active = activity change below about -50%; inconclusive = mostly about -30% to -49%;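 also: -100% = wells without enzyme as full effect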
#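 PI4K2A activity was measured by ADP-Glo luminescence: enzyme (4 ug/mL stock) and phosphatidylinositol (1.2 mM stock) in Tris pH 7.5/MgCl2/EGTA/Triton X-100 buffer were reacted with ATP (300 microM stock) for one hour at ambient temperature.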
# rTrxR1 inhibitor = blocks rat thioredoxin reductase 1; recombinant rTrxR1, NADPH fluorescence consumption, selenite substrate; Potency, µM (doses to about 114 µM), without a hit: at the highest dose activity change, negative = inhibition, usual class: inhibitors; 1% of 390,000 active; AID 588453; also: potency is read from the fitted curve at half-maximal effect; nearly all actives have a fitted effect of over 65% in size
#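 Rat TrxR1 (90 nM in the dispensed reagent) was pre-reduced with 400 uM NADPH for 5 min at room temperature, then incubated with compound for 15 min. After 400 uM selenite was added, NADPH fluorescence (Ex 340/Em 450 nm) was followed for 8 min.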
# PKM2 act = activators of human pyruvate kinase M2. purified PKM2, Kinase-Glo ATP luminescence, activation; response scale: 0% is enzyme alone, no compound. AID 1631. P14618. 0.34% of 260,000 active. Potency, µM (titrated, usually from 57.5 µM), inactives show top-dose activation, most hits filed as activators; also: potency is read from the fitted curve at half-maximal effect; nearly all actives have a fitted effect of over 55% in size
#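 ATP formation by purified human PK-M2, quantified via coupled luciferase luminescence after 1 h at room temperature with 0.1 mM ADP and 0.5 mM PEP final.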
# The depositor's hits bear a star; i = inactive; ? = inconclusive; . = no result shown; [ ] = dose if it differs, or a comment. Unless noted, calls follow the shape of the dose curve; as a rule, active = well fitted curve in the direction sought with a large enough effect; inconclusive = small, poorly fitted or top-dose-only effect, or another doubt; inactive = no such curve, though single readings can be large; an effect the other way counts as inactive or inconclusive. Unless noted, % is scaled to controls: 0 for no effect and ±100 for the full control effect.
SMILES,TrxR1 substrate,GALK inh,PI4K2A block,rTrxR1 inhibitor,PKM2 act
O=C(Cn1c(=O)n(Cc2ccc3c(c2)OCO3)c(=O)c2oc3ccccc3c21)Nc1ccccc1F,4.2%,.,-4.2,4.3%,.
COc1cccc(CNC(=O)C(=O)NCC(c2ccc3c(c2)OCO3)N2CCOCC2)c1 (stereo unspecified),1.2%[57.1 µM],.,-17.1,10.8%[57.1 µM],.
COc1cccc(C2C(C(=O)c3cc4ccccc4o3)=C(O)C(=O)N2CCN2CCOCC2)c1 (stereo unspecified),2.0%[57.1 µM],-2.3%,-2.8,?,3.2%
Oc1ccc(N=Nc2ccccc2)o1,-10.9%,.,-0.9,31.6µM*,.
Cc1sc2nc(C(C)C)nc(SCC(=O)N3CCN(C(=O)c4ccco4)CC3)c2c1C,-0.2%[57.1 µM],-6.1%,4.8,15.8µM*,6.8%
O=C(Cn1nc(-c2ccco2)ccc1=O)Nc1ccc(Br)cc1,20.5%,7.2%,-8.6,39.8µM*,-6.3%[0.46 µM]
CCc1cccc(C)c1NC(=O)c1cc(C)oc1C,2.0%,0.4%,2.3,3.4%,5.0%
COc1ccc(C(=O)n2nnc3ccccc32)cc1OC,-5.6%,.,-0.7,3.16µM*,1.2%
Cc1nnc(NC(=O)CSc2ccc(-c3ccco3)nn2)s1,9.6%,-1.3%,10.9,17.8µM*,20µM*
COc1ccc(C(=O)CC(=O)c2ccccc2)cc1,-5.9%[57.1 µM],.,-0.7,14.8%[11.4 µM],.
CC1C/C(=C/c2ccccn2)C(=O)/C(=C/c2ccccn2)C1 (stereo unspecified),5.4%[57.1 µM],-1.9%,-4.1,?,?
O=C1/C(=C/c2ccncc2)SC(=S)N1Nc1ccccc1,-7.1%[57.1 µM],-6.8%,-8.8,4.47µM*,5.7%
Cn1c(SCC(=O)N/N=C/C=C/c2ccco2)nc2ccccc21,-12.8%,-0.1%,-18.5,44.7µM*,-7.2%
COc1cccc(-c2nc(CS(=O)CC(=O)NC(C)CCc3ccccc3)c(C)o2)c1 (stereo unspecified),2.0%,-5.2%,-2.5,28.2µM*,.
c1ccc2c(N=NN3CCCCC3)ccnc2c1,-4.8%,.,.,5.6%,.
Cc1ccc(-n2nc(CO)c(C(=O)NCc3cccnc3)n2)cc1,65.8%,.,1.9,30.5%,.
COc1cc(C(C2C(=O)CC(C)(C)CC2=O)C2C(=O)CC(C)(C)CC2=O)ccc1OC(C)=O,6.6%[57.1 µM],.,-2.3,?,.
C[C@H]1/C=C/CC(=O)N[C@@H](c2ccc3ccccc3c2)[C@@H](C)/C=C/CC(=O)N[C@H]1c1ccc2ccccc2c1,.,.,-0.9,.,.
COc1ccc(N(C)C(=O)NCc2noc3ccc(C)cc23)c(OC)c1,-5.0%,.,-2.1,-9.1%,.
CN(C(=O)CCn1nnc(-c2cccs2)n1)C1CCCCC1,.,.,-1.8,.,.
O=C(c1ccc2c(c1)N(Cc1ccccc1)C(=O)c1ccccc1S2(=O)=O)N1CCOCC1,4.6%,.,-4.5,21.2%,.
CC(=O)C1=C(C)OC(N)=C(C#N)C1c1cc2cccc(C)c2nc1Cl (stereo unspecified),6.4%,.,6.9,-10.6%,11.0%
Cc1nn(-c2ccc(Cl)cc2)c(=O)c2ccccc12,-3.4%,0.8%,0.2,20.5%,0.7%
CN1C(=O)Cc2cc(S(=O)(=O)NCc3cccs3)ccc21,9.1%[57.1 µM],6.5%,?,40.2%,?
COc1cccc(CN2CCNC(=O)C2CC(=O)O)c1OC (stereo unspecified),-0.9%,-0.6%,-3.6,?,-0.5%
SMILES,TrxR1 substrate,GALK inh,PI4K2A block,rTrxR1 inhibitor,PKM2 act
CCOC(=O)C(C(=O)OCC)C(C(=O)OCC)N1CCOCC1 (stereo unspecified),5.7%,-2.4%,-1.1,1.26µM*,15.6%
Cc1cc(S(=O)(=O)N2CCCC2)ccc1OCC(=O)NCc1ccco1,10.5%,-1.0%,-1.9,10µM*,?
O=C(NCc1ccc2c(c1)OCO2)C1CCN(S(=O)(=O)c2cccs2)CC1,-3.0%,7.3%,3.7,3.4%,8.91µM*
CCN(CC)CC(=O)c1c(C)n(C)c2ccc(OC)cc12,2.7%,.,.,19.7%,.
O=C1/C(=C/C=C/c2ccco2)SC(=S)N1NS(=O)(=O)c1ccccc1,-20.1%,.,-19.4,44.7µM*,23.5%
CC(C)(C)c1ccc(OCC(=O)NCc2ccco2)c(Br)c1,-2.3%,-3.5%,-4.8,11.2µM*,26.3%
c1coc(-c2nc3c([nH]2)CCc2nonc2-3)c1,12.0%,-1.7%,-1.7,22.4µM*,3.1%
Cc1ccc(NC(=O)N2CCC(c3nc4ccc(Cl)cc4[nH]3)CC2)cc1F,.,.,-1.4,.,.
CC1(C)CC(=O)C2=C(C1)OC(N)=C(C#N)[C@@H]2c1ccccc1[N+](=O)[O-],12.4%,5.3%,-6.0,20µM*,-9.2%
CC1CCC(NC(=O)c2ccc3c(c2)N(Cc2cccc(Cl)c2)C(=O)c2ccccc2S3(=O)=O)CC1 (stereo unspecified),-5.0%[57.1 µM],.,7.0,21.4%[57.1 µM],.
Cc1cccc2sc(N(Cc3cccnc3)C(=O)CCOc3ccccc3)nc12,4.5%[57.1 µM],.,-58.8*,?,.
O=C(COC(=O)Cc1cccc(C(F)(F)F)c1)NCc1ccco1,-4.8%,.,-20.8,35.5µM*,.
O=C1CCc2cc(S(=O)(=O)Nc3cccc(Cl)c3)ccc2N1,.,.,-1.3,.,.
CN(C)CCCN(C(=O)CCOc1ccccc1)c1nc2c(F)cccc2s1,17.8%[57.1 µM],-1.2%,4.7,0.447µM*,23.3%
Cc1cc(S(=O)(=O)N2CCOCC2)ccc1OCC(=O)NCc1ccco1,-3.9%[57.1 µM],-1.5%,0.0,-8.5%[57.1 µM],.
N#Cc1c(NC(=O)c2ccccc2Cl)n(Cc2ccccc2)c2nc3ccccc3nc12,-10.4%,-8.1%,-50.3*,-5.9%,13.1%
NC(=O)C1CCN(C2=C(NS(=O)(=O)c3ccccc3)C(=O)c3ccccc3C2=O)CC1,1.4%,0.7%,-0.8,14.5%,-8.6%
CCOC(=O)N1CCc2c(sc3c2c(=O)n(-c2ccc(Cl)cc2)c(=O)n3CC(=O)Nc2ccccc2)C1,2.4%[57.1 µM],.,6.0,23.3%[57.1 µM],.
CCc1c(C)nc2nncn2c1Nc1ccc(C)c(F)c1,1.1%,.,-0.4,9.0%,.
NC(=S)NN=C1c2ccccc2-c2c(F)c(F)c(F)c(F)c21,-10.1%,.,1.6,56.2µM*,.
Cc1cccc2c1N(Cc1ccccc1OCCC(C)C)C(=O)C2=O,3.2%,.,25.9,17.0%,.
COCCCNC(=O)C[C@@H]1C(=O)N2CCCC3=C2[C@@]1(C(=O)OC)CCCC3,.,.,5.2,.,.
Fc1ccccc1-c1ccc(-c2nc3ccc(Cl)cn3c2Nc2ccc(Cl)cc2)o1,3.1%,.,.,25.1µM*,.
Cc1nc(NC(=O)c2ccco2)sc1C(=O)O,-5.8%,27.1%,-67.2*,-2.6%,-81.9%
Cc1cc(=O)oc2cc(O)ccc12,i,.,-5.2,50.1µM*,.
CN(C)c1ccc(CNC(=O)C2CCN(Cc3cc4ccccc4n3Cc3ccccc3)CC2)cc1,-6.1%[57.1 µM],.,-0.2,-8.2%[57.1 µM],.
O=C(c1ccccc1Cl)n1nc(-c2cccnc2)nc1NCc1ccc(F)cc1,-3.3%,.,6.0,5.3%,.
O=C(Nc1cc(Cl)ccc1Cl)C1(c2cccs2)CCOCC1,4.9%[57.1 µM],.,-1.6,16.7%[57.1 µM],.
CCc1ccc2[nH]c(=O)c(C3C(C#N)=C(N)Oc4c3ccc3cccnc43)cc2c1 (stereo unspecified),12.1%,0.5%,-2.8,44.7µM*,9.4%
CC(C)(C)c1ccc(OCC(=O)Nc2c(C(=O)c3ccc(F)cc3)oc3ccccc23)cc1,15.2%,.,7.3,29.9%,.

# Screening data: PubChem, National Center for Advancing Translational Sciences (NCATS)
